Screening data (PubChem)
IL-1B inflam inh – qHTS for Inhibitors of Inflammasome Signaling: IL-1-beta AlphaLISA Primary Screen. hit rate 4.7% among 360,000. activity change, % at 57.5 µM. AID 743279, 2014. THP-1 LPS/ATP IL-1B secretion, AlphaLISA, 16 h; active compounds read low; in the data active = activity change below about -50%; inconclusive = mostly about -30% to -49%
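Secreted IL-1B measured by AlphaLISA bead assay after 16 h compound exposure of THP-1 cells; compounds (final up to 57.5 uM) added 1 h before LPS (250 ng/mL) and ATP (1.25 mM) stimulation; lower signal means less secretion.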
TDP1 cell CPT – qHTS for Inhibitors of human tyrosyl-DNA phosphodiesterase 1 (TDP1): qHTS in cells in presence of CPT. chicken DT40 Tdp1-/-;hTDP1 cells + 20 nM CPT, ATP luminescence, 48 h. Potency, µM (highest dose often 46.2 µM), usual class: inhibitors. hit rate 12% among 420,000. AID 686979, 2013; also: nearly all actives have a fitted effect of over 55% in size
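Chicken DT40 Tdp1-/- cells stably complemented with human TDP1 were seeded at 400 cells/well in medium containing 20 nM camptothecin, exposed to pin-transferred compounds, and grown at 37 °C for at least 48 hr. Viability was read as ATP luminescence.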
DT40 TDP1 no CPT – qHTS for Inhibitors of human tyrosyl-DNA phosphodiesterase 1 (TDP1): qHTS in cells in absence of CPT | DT40 Tdp1-/- hTDP1 cells, no CPT, ATP luminescence, 48 h | Potency, µM (series often up to 46.2 µM), actives largely listed as inhibitors | hit rate 15% among 420,000 | AID 686978, 2013; also: nearly all actives have a fitted effect of over 55% in size
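No-CPT arm: Tdp1-/-;hTDP1 DT40 cells (400/well) plus compounds, incubated ≥48 hr at 37 °C. Readout CellTiter-Glo luminescence.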
HT1080NT lethal – qHTS for induction of synthetic lethality in tumor cells producing 2HG: qHTS for the HT-1080-NT fibrosarcoma cell line; Potency, µM (doses to about 46.1 µM), hits mostly cytotoxic; hit rate 1.6% among 360,000; HT-1080-NT fibrosarcoma viability, CellTiter-Glo ATP luminescence, 48 h;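 also: NT is the 2HG producing partner of a matched IDH1 knockdown line; nearly all actives have a fitted effect of over 55% in size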
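A 48-hour cytotoxicity screen used HT-1080-NT cells plated 2 hours before compound delivery. ATP-based CellTiter-Glo luminescence measured viability, normalized to DMSO and no-cell controls.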
12-LOX inh – Primary qHTS assay for inhibitors of human arachidonate 12S-lipoxygenase (ALOX12): Round 2. Polyunsaturated fatty acid lipoxygenase ALOX12 (Homo sapiens), P18054. purified 12hLO, xylenol orange hydroperoxide absorbance. Potency, µM (top dose mostly 108 µM), hits mostly inhibitors. hit rate 1.1% among 580,000. AID 1671190, 2021
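Purified human 12hLO (150 nM final) in 25 mM Hepes, 0.01% Triton X-100, pH 7.0 was preincubated 15 min at room temperature with compound. Then 40 uM arachidonic acid was added, 30 min. Hydroperoxide was read by Fe-XO absorbance ratio 573/405 nm.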
HT1080 IDH1KD tx – qHTS for induction of synthetic lethality in tumor cells producing 2HG: qHTS for the HT-1080-IDH1KD cell line. HT-1080 IDH1 knockdown viability, ATP luminescence, 48 h. AID 686971, 2013. Potency, µM (titrated, usually from 46.1 µM), most hits filed as cytotoxic. hit rate 2% among 360,000
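In this qHTS, HT-1080 cells depleted of IDH1 are exposed for 48 h at 37 °C to compound titrations. Toxicity is scored from CellTiter-Glo luminescence, with DMSO as full viability and medium alone as none.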
A number is an active result. This is one part of a sample in which hits are shown more often than they occur. Unless noted, calls follow the shape of the dose curve; as a rule, active = well fitted curve in the direction sought with a large enough effect; inconclusive = small, poorly fitted or top-dose-only effect, or another doubt; inactive = no such curve, though single readings can be large; an effect the other way counts as inactive or inconclusive.

How did NC(=O)[C@H](Cc1cccs1)NC(=O)[C@@]1(O)C[C@@H](O)[C@H](O)[C@@H](NC(=O)Nc2ccc(OC(F)(F)F)cc2)C1 do in these assays?
12-LOX inh: inactive

How did COc1ccc(C(=O)NC(c2ccc(OC)c(OC)c2)c2cc(Cl)c3cccnc3c2O)cc1 (centres undefined) do in these assays?
TDP1 cell CPT: 5µM; DT40 TDP1 no CPT: 5.6µM

What do the screens show for `CCn1c(SCc2cccc(Br)c2)nnc1-c1nonc1NC(C)=O`?
TDP1 cell CPT: 18µM; DT40 TDP1 no CPT: 23µM; 12-LOX inh: inactive

What do the screens show for `Cc1[nH]c2c(C(=O)NC3CCCC3)cccc2c1C`?
12-LOX inh: inactive

Results for COC(=O)c1cccc(C(=O)N2CCC(Cc3nc(-c4ccc(F)cc4)no3)CC2)c1 ?
12-LOX inh: inactive

How did COc1cccc(-c2oc3ccccc3c(=O)c2O)c1 do in these assays?
TDP1 cell CPT: 27µM; DT40 TDP1 no CPT: 27µM

What do the screens show for `NC(=O)C1CCCN(Cc2ccc(-c3cnc4c(OCc5ccccc5)nccn34)cc2)C1` (centres undefined)?
12-LOX inh: inactive

What do the screens show for `COc1ccc(C(C(=O)NC(C)(C)C)n2c(-c3ccc(=O)[nH]c3)nc3ccccc32)cc1` (centres undefined)?
IL-1B inflam inh: inactive; TDP1 cell CPT: 9.2µM; DT40 TDP1 no CPT: 8.2µM; HT1080NT lethal: 13µM; 12-LOX inh: inactive; HT1080 IDH1KD tx: 8.2µM

How did Cc1oc2ccc(NS(=O)(=O)c3ccc(C(C)(C)C)cc3)cc2c1C(=O)Nc1ccccc1 do in these assays?
IL-1B inflam inh: inconclusive; TDP1 cell CPT: inconclusive; DT40 TDP1 no CPT: 18µM; HT1080NT lethal: inactive; 12-LOX inh: inactive; HT1080 IDH1KD tx: inactive

What do the screens show for `CCOc1ccc(NC(=O)c2sc3nc4c(c(-c5ccc(OC)cc5)c3c2N)C(=O)CC(C)(C)C4)cc1`?
TDP1 cell CPT: inconclusive; DT40 TDP1 no CPT: inconclusive; 12-LOX inh: inactive

How did COc1cccc(CNc2nc3ccc(C)cc3nc2-n2nc(C)cc2C)c1 do in these assays?
12-LOX inh: inactive

What do the screens show for `Cn1ncc2c(N3CCN(S(N)(=O)=O)CC3)nc(C3CCCC3)nc21`?
12-LOX inh: inactive

Results for CCCC(=O)C1=C(N(C)c2ccccc2)CC(C)(C)CC1=O ?
IL-1B inflam inh: inactive; TDP1 cell CPT: inconclusive; DT40 TDP1 no CPT: inactive; HT1080NT lethal: inactive; 12-LOX inh: inconclusive; HT1080 IDH1KD tx: inactive

What do the screens show for `COc1cccc(-c2ccc3ncnc(NCc4ccc5c(c4)OCO5)c3c2)c1`?
12-LOX inh: inactive

How did COC(=O)c1c(-c2ccc(S(C)(=O)=O)cc2)sc2ccc(OC)cc12 do in these assays?
IL-1B inflam inh: inactive; TDP1 cell CPT: inconclusive; DT40 TDP1 no CPT: 13µM; HT1080NT lethal: inactive; 12-LOX inh: inactive; HT1080 IDH1KD tx: inactive

How did COc1cc(NC(=O)Cc2ccc(S(=O)(=O)N3CCOCC3)s2)c(OC)cc1Cl do in these assays?
IL-1B inflam inh: inactive; TDP1 cell CPT: inconclusive; DT40 TDP1 no CPT: 20.6µM; HT1080NT lethal: inactive; 12-LOX inh: inactive; HT1080 IDH1KD tx: inactive

Results for C=C(CN(C)C)C(=O)c1ccc(C)cc1C ?
IL-1B inflam inh: -107; TDP1 cell CPT: 0.52µM; DT40 TDP1 no CPT: 0.58µM; HT1080NT lethal: inconclusive; 12-LOX inh: inconclusive; HT1080 IDH1KD tx: 5.8µM

What do the screens show for `O=C(Nc1nc2ccccc2s1)c1cnccn1`?
IL-1B inflam inh: inactive; TDP1 cell CPT: inconclusive; DT40 TDP1 no CPT: inconclusive; HT1080NT lethal: 2.8µM; 12-LOX inh: inactive; HT1080 IDH1KD tx: inconclusive

How did CN(C)c1ccc(CC(=O)N2CCn3nc(Cc4ccccc4)cc3C2)cc1 do in these assays?
12-LOX inh: inactive
